This passage reports growth results from PubChem BioAssay (NCI).

Structures are written as SMILES. This is part of a sample that, as a whole, favours compounds with a hit. Of some 83,000 tested, about 20% had one in any assay.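 Step 1: grow cells in 96-well plates. Step 2: add test compound at a single concentration. Step 3: incubate 48 h. Step 4: record percent growth.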 Unmarked numbers belong to inactive results. Activity calls are given as the source filed them. Rule for the calls: active = growth percent below 10; inactive = the rest.

Holding throughout (experiment): NCI-60 one-dose screen, 48 h (100 = growth as untreated, 0 = no growth, -100 = all killed)
Common to all, as to conditions: 10 µM

Assay [1] has as its system NCI-H23 lung.
Assay [2] deals with NCI-H226 lung.
In assay [3] the test system is HOP-62 NSCLC.
The subject of assay [4] is NCI-H460 lung.
The subject of assay [5] is A549/ATCC NSCLC.
Assay [6] concerns 786-0 renal.
Assay [7] deals with COLO 205 colon.
Assay [8] relates to DU-145 prostate.
Assay [9] has as its system K-562 leukemia.
Assay [10] relates to MALME-3M melanoma.
For assay [11], the system named is MDA-MB-231 breast.
The test system of assay [12] is RXF 393 renal.
The subject of assay [13] is SF-268 CNS.
Assay [14] has as its system SF-295 CNS.
For assay [15], the system named is SF-539 CNS.
In assay [16] the test system is UACC-257 melanoma.
For assay [17], the system named is M14 melanoma.
Assay [18] has as its system NCI-H522 lung.

Take `CCOC(=O)N/N=C/c1ccc(OC)c(OC)c1`: the growth in [1] is 113%; in assay [2], 97.9%; in assay [3], 112%; in assay [4], 102%; in assay [5] it was 102%; in assay [6], 104%. Moreover, the growth in [7] is 117%; in assay [8], 118%; in [9] it was 99.9%; in assay [10] it was 132%; in [11] it was 106%; in assay [12] it was 101%. Further, the growth is 127% in assay [13]; 101% in assay [14]; 112% in assay [15]; 106% in [16]; 113% in assay [17].

In the case of `S=C1N(c2ccccc2)CN(C2CCCCC2)CN1c1ccccc1`, the growth was 100% in assay [1]; 98.7% in assay [2]; 99.9% in [3]; 105% in [4]; -29.7% (active) in assay [18]; 45.5% in assay [5]. For the same compound, the growth was 100% in [6]; 112% in [7]; 107% in assay [8]; 101% in [9]; 98.2% in assay [11]; 109% in assay [12]. The growth in [13] is 118%; in assay [15] it was 88.1%; in assay [16] it was 2.41% (active); in assay [17] it was 100%.

In the case of `CC1C(=NC(=O)c2cnccn2)C(C)C(c2ccc(Cl)cc2)NC1c1ccncc1` (configuration not stated), the growth is 94% in assay [1]; 101% in assay [2]; 97.7% in assay [3]; 108% in assay [4]; 70.9% in assay [18]; 92.9% in assay [5]. The growth in assay [6] is 90.8%; in assay [8], 114%; in assay [11] it was 97%; in assay [12], 100%; in [13], 108%; in [14] it was 117%. Also, the growth in assay [15] is 86.1%; in [16], 94.3%; in assay [17] it was 91.9%.

As to `Cc1ccc(NC(=S)NNC(=S)Nc2ccc(C)cc2)cc1`, the growth was 72.8% in assay [1]; 94.7% in assay [2]; 45.2% in assay [3]; 89.4% in assay [4]; 32.7% in assay [18]; 67% in [5]. Further, the growth was 58.9% in assay [6]; 84.3% in assay [7]; 102% in [8]; 19.4% in assay [9]; 72.5% in assay [11]; 91.5% in [12]. For the same compound, the growth is 85% in assay [13]; 30% in [14]; 62.5% in assay [15]; 75.8% in assay [16]; 44.2% in [17].

Take `O=C1c2c(c(=O)[nH]c3ccccc23)CCN1Cc1ccccc1`: the growth in [1] is 102%; in assay [2] it was 97.1%; in assay [3], 92.7%; in [4] it was 108%; in assay [18] it was 90.6%; in assay [5] it was 103%. Also, the growth in [6] was 99.8%; in assay [8], 122%; in assay [11] it was 98.4%; in assay [12], 111%; in assay [13], 110%; in [14], 104%. Besides, the growth is 90.4% in [15], 104% in [16] and 102% in assay [17].

For the compound `Cc1cc(Cl)ccc1Nc1nc(C(F)(F)F)ccc1C(=O)N/N=C/c1c(Cl)cccc1Cl`, the growth is 19% in assay [1]; 7.42% (active) in assay [2]; -4.74% (active) in [3]; 1.31% (active) in [4]; -16.7% (active) in assay [18]; -63.5% (active) in assay [6]. Further, the growth is -52.8% (active) in assay [7]; 7.36% (active) in assay [9]; -17.2% (active) in [11]; 12.8% in [13]; -37.7% (active) in assay [14]; 5.69% (active) in assay [15]. Further, the growth in [16] is 13.1%; in assay [17], 7.93% (active).

Consider `CC1=NN(C(=O)c2nn(-c3ccc(Cl)cc3)cc2O)C(=O)C1`, for which the growth was 52.5% in assay [1]; 40.3% in assay [2]; 44.1% in assay [3]; 24% in assay [4]; 42.3% in [18]; 45.6% in [5]. Moreover, the growth in assay [6] is 56.5%; in assay [7], 53%; in assay [8] it was 52.4%; in [9], 15.3%; in assay [11] it was 63.2%; in [12], 56.9%. Further, the growth in assay [13] was 38.4%; in [14], 67%; in assay [15], 51.9%; in assay [16], 74.5%; in assay [17] it was 50.9%.

`COc1nc2c(c(=O)n1C)CN(c1ccccc1)C(=O)C(C)N2` (configuration not stated): the growth in [1] is 95.7%; in assay [2], 95.6%; in [3], 88.1%; in [4] it was 104%; in assay [18] it was 84.6%; in assay [5], 99.2%. For the same compound, the growth is 97.5% in assay [6]; 115% in [7]; 114% in [8]; 101% in assay [9]; 98.3% in assay [11]; 95.2% in assay [12]. In addition, the growth was 97.1% in [13]; 105% in assay [14]; 96.1% in assay [15]; 93.5% in assay [16]; 95.3% in [17].

On to `COc1ccc(C2CC(c3cc(OC)c(OC)c(OC)c3)=NN2)cc1` (configuration not stated), for which the growth in [1] was 86.6%; in [2], 93.2%; in assay [3], 98.1%; in [4], 51.5%; in assay [18] it was 53.3%; in assay [5], 51.7%. The growth in [6] is 92.1%; in [7], 55.1%; in [8] it was 91.5%; in assay [9] it was 11.2%; in [11] it was 86.8%; in assay [12] it was 92.5%. Further, the growth in assay [13] is 74.2%; in assay [14] it was 48.1%; in [15], 78.7%; in assay [16] it was 120%; in assay [17], 92.6%.

For the compound `N#Cc1cnn(C(=O)c2nn(-c3ccc(Cl)cc3)cc2O)c1N`, the growth is 9.65% (active) in [1]; 18.4% in assay [2]; 19.2% in assay [3]; 3.09% (active) in [4]; -13.7% (active) in assay [18]; 15.1% in [5]. For the same compound, the growth in assay [6] was 17.3%; in assay [7], -23.4% (active); in assay [8], 34.9%; in assay [9], -17.5% (active); in assay [11] it was 38.5%; in assay [12], 39.3%. The growth in [13] is 29.5%; in [14] it was -25.6% (active); in assay [15], 12.8%; in assay [16], 19%; in assay [17], 24.3%.
